Assay results published in PubChem BioAssay AID1159580 (chemical genetic matrix, 2015).
The whole screen tested about 5,500 compounds, of which about 2,000 (36%) were called active. About 18% were inconclusive and are not listed. The list shows a part of the results. A number with no mark means an inactive call. Cut-off read from the data, not from the text of the source: active = normalized growth mostly below about 0.91 (no sharp cut-off); inconclusive = no clear call, values can overlap the other calls; inactive = mostly above about 0.92.

Assay: chemical genetic growth profiling, strain panel (AID 1159580);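 note: tested at 20 µM; growth read once vehicle control cultures reached saturation at 30 °C; 1 = growth at the plate median or of vehicle wells; lower values mean less growth of the strain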
Settings: growth OD

SMILES: CCC(Cc1c(I)cc(I)c(N)c1I)C(=O)O (stereo unspecified)
- normalized growth (S. cerevisiae deletion strains, locus YKL009W, strain mrt4, active compounds read low): 0.974
- normalized growth (S. cerevisiae deletion strains, locus YKL068W, active compounds read low): 0.986
- normalized growth (S. cerevisiae deletion strains, locus YKL085W, strain MDH1 (second series), active compounds read low): 0.982
- normalized growth (S. cerevisiae deletion strains, locus YKL085W, strain MDH1, active compounds read low): 0.982
- normalized growth (S. cerevisiae deletion strains, locus YKL160W, strain elf1, active compounds read low): 0.961
- normalized growth (S. cerevisiae deletion strains, locus YKL190W, strain CNB1, active compounds read low): 1
- normalized growth (S. cerevisiae deletion strains, locus YKR001C, strain vps1, active compounds read low): 0.996
- normalized growth (S. cerevisiae deletion strains, locus YKR026C, strain gcn3, active compounds read low): 0.946
- normalized growth (S. cerevisiae deletion strains, locus YKR091W, strain srl3, active compounds read low): 0.941
- normalized growth (S. cerevisiae deletion strains, locus YLL001W, strain dnm1, active compounds read low): 0.977
- normalized growth (S. cerevisiae deletion strains, locus YLL026W, active compounds read low): 0.96
- normalized growth (S. cerevisiae deletion strains, locus YLL041C, strain sdh2, active compounds read low): 0.954
- normalized growth (S. cerevisiae deletion strains, locus YLR027C, strain aat2, active compounds read low): 0.964
- normalized growth (S. cerevisiae deletion strains, locus YLR039C, strain RIC1, active compounds read low): 0.933
- normalized growth (S. cerevisiae deletion strains, locus YLR058C, strain SHM2, active compounds read low): 1
- normalized growth (S. cerevisiae deletion strains, locus YLR102C, strain apc9, active compounds read low): 0.999
- normalized growth (S. cerevisiae deletion strains, locus YLR113W, strain HOG1, active compounds read low): 0.127 (active)
- normalized growth (S. cerevisiae deletion strains, locus YLR221C, strain rsa3, active compounds read low): 0.876 (active)
- normalized growth (S. cerevisiae deletion strains, locus YLR258W, strain gsy2, active compounds read low): 0.909 (active)
- normalized growth (S. cerevisiae deletion strains, locus YLR262C, strain YPT6 (second series), active compounds read low): 0.698 (active)
- normalized growth (S. cerevisiae deletion strains, locus YLR262C, strain YPT6, active compounds read low): 0.936
- normalized growth (S. cerevisiae deletion strains, locus YLR268W, strain sec22, active compounds read low): 1
- normalized growth (S. cerevisiae deletion strains, locus YLR320W, strain mms22, active compounds read low): 0.873 (active)
- normalized growth (S. cerevisiae deletion strains, locus YLR330W, strain CHS5, active compounds read low): 0.999
- normalized growth (S. cerevisiae deletion strains, locus YLR342W, strain FKS1 (second series), active compounds read low): 1
- normalized growth (S. cerevisiae deletion strains, locus YLR342W, strain FKS1, active compounds read low): 0.944
- normalized growth (S. cerevisiae deletion strains, locus YLR357W, strain rsc2, active compounds read low): 1.02
- normalized growth (S. cerevisiae deletion strains, locus YLR370C, strain arc18, active compounds read low): 0.95
- normalized growth (S. cerevisiae deletion strains, locus YLR371W, strain rom2, active compounds read low): 1
- normalized growth (S. cerevisiae deletion strains, locus YLR384C, strain iki3, active compounds read low): 0.954
- normalized growth (S. cerevisiae deletion strains, locus YLR418C, strain cdc73, active compounds read low): 1.02
- normalized growth (S. cerevisiae deletion strains, locus YML016C, strain PPZ1, active compounds read low): 0.995
- normalized growth (S. cerevisiae deletion strains, locus YML032C, strain rad52, active compounds read low): 1.02
- normalized growth (S. cerevisiae deletion strains, locus YML120C, strain ndi1, active compounds read low): 0.95
- normalized growth (S. cerevisiae deletion strains, locus YML124C, strain tub3, active compounds read low): 0.992
- normalized growth (S. cerevisiae deletion strains, locus YMR058W, strain fet3, active compounds read low): 0.944
- normalized growth (S. cerevisiae deletion strains, locus YMR078C, strain ctf18, active compounds read low): 1
- normalized growth (S. cerevisiae deletion strains, locus YMR125W, strain sto1, active compounds read low): 0.948
- normalized growth (S. cerevisiae deletion strains, locus YMR129W, active compounds read low): 0.932
- normalized growth (S. cerevisiae deletion strains, locus YMR205C, strain PFK2, active compounds read low): 0.906
- normalized growth (S. cerevisiae deletion strains, locus YMR223W, strain ubp8, active compounds read low): 1.01
- normalized growth (S. cerevisiae deletion strains, locus YMR231W, strain pep5, active compounds read low): 0.97
- normalized growth (S. cerevisiae deletion strains, locus YMR263W, strain SAP30, active compounds read low): 0.989
- normalized growth (S. cerevisiae deletion strains, locus YMR307W, strain GAS1, active compounds read low): 0.963
- normalized growth (S. cerevisiae deletion strains, locus YNL067W, strain RPL9B, active compounds read low): 1.01
- normalized growth (S. cerevisiae deletion strains, locus YNL071W, strain lat1, active compounds read low): 0.689 (active)
- normalized growth (S. cerevisiae deletion strains, locus YNL128W, strain TEP1, active compounds read low): 1.01
- normalized growth (S. cerevisiae deletion strains, locus YNL153C, strain GIM3, active compounds read low): 1.01
- normalized growth (S. cerevisiae deletion strains, locus YNL183C, strain NPR1, active compounds read low): 0.0218 (active)
- normalized growth (S. cerevisiae deletion strains, locus YNL209W, strain ssb2, active compounds read low): 0.966
- normalized growth (S. cerevisiae deletion strains, locus YNL233W, strain BNI4, active compounds read low): 1.01
- normalized growth (S. cerevisiae deletion strains, locus YNL248C, strain rpa49, active compounds read low): 0.887
- normalized growth (S. cerevisiae deletion strains, locus YNL250W, strain rad50, active compounds read low): 0.994
- normalized growth (S. cerevisiae deletion strains, locus YNL271C, strain bni1, active compounds read low): 0.979
- normalized growth (S. cerevisiae deletion strains, locus YNL298W, strain CLA4, active compounds read low): 0.981
- normalized growth (S. cerevisiae deletion strains, locus YNL307C, strain MCK1, active compounds read low): 0.997
- normalized growth (S. cerevisiae deletion strains, locus YNL322C, strain KRE1 (second series), active compounds read low): 0.932
- normalized growth (S. cerevisiae deletion strains, locus YNL322C, strain KRE1, active compounds read low): 1
- normalized growth (S. cerevisiae deletion strains, locus YNR049C, strain mso1, active compounds read low): 0.925
- normalized growth (S. cerevisiae deletion strains, locus YNR052C, strain pop2, active compounds read low): 0.998
- normalized growth (S. cerevisiae deletion strains, locus YOL006C, strain TOP1, active compounds read low): 1.01
- normalized growth (S. cerevisiae deletion strains, locus YOL012C, strain htz1): 1.15
- normalized growth (S. cerevisiae deletion strains, locus YOL147C, strain pex11, active compounds read low): 0.999
- normalized growth (S. cerevisiae deletion strains, locus YOR001W, strain rrp6, active compounds read low): 1
- normalized growth (S. cerevisiae deletion strains, locus YOR061W, strain CKA2, active compounds read low): 0.997
- normalized growth (S. cerevisiae deletion strains, locus YOR069W, strain VPS5, active compounds read low): 0.999
- normalized growth (S. cerevisiae deletion strains, locus YOR070C, strain gyp1, active compounds read low): 0.917 (active)
- normalized growth (S. cerevisiae deletion strains, locus YOR080W, strain dia2, active compounds read low): 0.95
- normalized growth (S. cerevisiae deletion strains, locus YOR083W, strain WHI5, active compounds read low): 0.949
- normalized growth (S. cerevisiae deletion strains, locus YOR106W, strain vam3, active compounds read low): 0.943
- normalized growth (S. cerevisiae deletion strains, locus YOR136W, strain idh2, active compounds read low): 1.02
- normalized growth (S. cerevisiae deletion strains, locus YOR144C, strain elg1, active compounds read low): 0.985
- normalized growth (S. cerevisiae deletion strains, locus YOR184W, strain ser1, active compounds read low): 1.01
- normalized growth (S. cerevisiae deletion strains, locus YOR231W, strain MKK1, active compounds read low): 0.113 (active)
- normalized growth (S. cerevisiae deletion strains, locus YOR265W, strain rbl2, active compounds read low): 0.951
- normalized growth (S. cerevisiae deletion strains, locus YOR270C, strain vph1, active compounds read low): 0.784
- normalized growth (S. cerevisiae deletion strains, locus YOR290C, strain snf2, active compounds read low): 0.92
- normalized growth (S. cerevisiae deletion strains, locus YOR316C, strain cot1, active compounds read low): 0.999
- normalized growth (S. cerevisiae deletion strains, locus YPL051W, strain arl3, active compounds read low): 0.925
- normalized growth (S. cerevisiae deletion strains, locus YPL055C, strain LGE1, active compounds read low): 1.04
- normalized growth (S. cerevisiae deletion strains, locus YPL078C, strain atp4, active compounds read low): 0.974
- normalized growth (S. cerevisiae deletion strains, locus YPL106C, strain sse1, active compounds read low): 0.951
- normalized growth (S. cerevisiae deletion strains, locus YPL240C, strain hsp82, active compounds read low): 0.939
- normalized growth (S. cerevisiae deletion strains, locus YPL241C, strain CIN2, active compounds read low): 0.975
- normalized growth (S. cerevisiae deletion strains, locus YPL256C, strain CLN2, active compounds read low): 0.126 (active)
- normalized growth (S. cerevisiae deletion strains, locus YPR119W, strain clb2, active compounds read low): 0.988
- normalized growth (S. cerevisiae deletion strains, locus YPR141C, strain kar3, active compounds read low): 0.988
- normalized growth (S. cerevisiae deletion strains, locus YPR163C, strain tif3, active compounds read low): 1.01
- normalized growth (S. cerevisiae deletion strains, locus YPR167C, strain met16, active compounds read low): 1
- normalized growth (S. cerevisiae deletion strains, strain wtn01, active compounds read low): 1
- normalized growth (S. cerevisiae strains, strain wild type, active compounds read low): 0.999
